Test results reported in paper PMC6792352, “Limited Chemical Structural Diversity Found to Modulate Thyroid Hormone Receptor in the Tox21 Chemical Library” (Environmental Health Perspectives, 2019).
Structures can show the parent of a compound that is named as a salt.

Each compound was assayed on thyroid hormone receptor (endogenous TRα and TRβ). Conditions: read-out: Average AC50 (uM) GH3-TRE-Antag, antagonist mode, 1 nM T3, no GH3 cytotoxicity hit.
Set-up: species or system GH3-TRE-Luc (rat pituitary); GH3-TRE-Luc luciferase reporter, antagonist mode against 1 nM T3, loss of signal, qHTS
`C[C@]12CC[C@@H]3c4ccc(O)cc4CC[C@H]3[C@@H]1C[C@@H](O)[C@@H]2O` [Estriol] was tested, and the AC50 was over 50 µM.
Work on `Cc1oc(=O)oc1CN1CCN(c2cc3c(cc2F)c(=O)c(C(=O)O)c2n3C(C)S2)CC1` (centres unmarked) [Prulifloxacin] yielded an AC50 of over 50 µM.
`CCCC1C(CC)=CC(CC)=CN1c1ccccc1` (centres unmarked) [3,5-Diethyl-1-phenyl-2-propyl-1,2-dihydropyridine] gave an AC50 of 53.9 µM.
`CC(C)C[C@H](NC(=O)OCC1c2ccccc2-c2ccccc21)C(=O)O` [N-(9-Fluorenylmethoxycarbonyl)-L-leucine] showed an AC50 of over 90 µM.
`CC(C)Oc1ccc2c(=O)c(-c3ccccc3)coc2c1` [Ipriflavone] gave an AC50 of 25 µM.
`CCCCC(C#N)(Cn1cncn1)c1ccc(Cl)cc1` (centres unmarked) [Myclobutanil] was tested, and the AC50 was 79 µM.
`NCCNCCN` [Diethylenetriamine] was tested, and the AC50 was 18 µM.
Compound `CC(C)(C)c1ccc(CCC=O)cc1` [3-(4-tert-Butylphenyl)propanal] has an AC50 of 56.6 µM.
`C(CCOCC1CO1)COCC1CO1` (centres unmarked) [1,4-Butanediol diglycidyl ether] was tested, and the AC50 was 37.9 µM.
For `COc1ccc(Nc2ccccc2)c(C)c1` [4-Methoxy-2-methyl-N-phenylaniline], the AC50 was 52.5 µM.
With `C#C[C@]1(O)CC[C@H]2[C@@H]3CCc4cc(OC)ccc4[C@H]3CC[C@@]21C` [Mestranol] the AC50 was 21.8 µM.
For `O=C(C[C@H]1NCCC[C@@H]1O)Cn1cnc2cc(Br)c(Cl)cc2c1=O` (racemic) [Halofuginone hydrochloride], the AC50 was 46.9 µM.
In the case of `CCCc1nc2c(C)cc(-c3nc4ccccc4n3C)cc2n1Cc1ccc(-c2ccccc2C(=O)O)cc1` [Telmisartan], the AC50 is reported as 31.6 µM.
For `CC(=O)O[C@]1(C(C)=O)CC[C@H]2[C@@H]3C=C(C)C4=CC(=O)CC[C@]4(C)[C@H]3CC[C@@]21C` [Megestrol acetate], the AC50 was over 20 µM.
With `CCCOC(=O)c1ccc(N)cc1` [Risocaine] the AC50 was 44.3 µM.
For `CO[C@@H]1[C@H](OC(=O)/C=C/C=C/C=C/C=C/C(=O)O)CC[C@]2(CO2)[C@H]1[C@@]1(C)O[C@@H]1CC=C(C)C` [Fumagillin], the AC50 was 0.0177 µM.
For `C=CC(=O)OCCOC(=O)CCC(=O)O` [4-[2-(Acryloyloxy)ethoxy]-4-oxobutanoic acid], the AC50 was 73 µM.
`CC[C@@]1(O)C(=O)OCc2c1cc1n(c2=O)Cc2cc3c(CN(C)C)c(O)ccc3nc2-1` [Topotecan hydrochloride] showed an AC50 of 2.45 µM.
For `Cc1cc(C(F)(C(F)(F)F)C(F)(F)F)ccc1NC(=O)c1cccc(I)c1C(=O)NC(C)(C)CS(C)(=O)=O` [Flubendiamide], the AC50 was 33.5 µM.
With `O=c1[nH]c2ccc([S+]([O-])CCN3CCC(Cc4ccc(F)cc4)CC3)cc2o1` (centres unmarked) [Besonprodil] the AC50 was 75.9 µM.
With `CC1(C)[C@H](C(=O)OCc2coc(Cc3ccccc3)c2)[C@@H]1/C=C1\CCSC1=O` [Kadethrin] the AC50 was 48.4 µM.
For `CCCCc1c(C)nc(NCC)nc1OS(=O)(=O)N(C)C` [Bupirimate], the AC50 was over 90 µM.
With `CC1=C2[C@H](/C=C(\C)C(=O)O)CC[C@@H](C)[C@H]2CC1` [Valerenic acid] the AC50 was 57.5 µM.
`CCCCCCCCCCO[C@@H]1O[C@H](CO)[C@@H](O)[C@H](O)[C@H]1O` [Decyl beta-D-glucopyranoside] was tested, and the AC50 was 68.4 µM.
Work on `O=C(Nc1ccc(Cl)c(Cl)c1)C1CC1` [Cypromid] yielded an AC50 of 45.8 µM.
`CCCCCCCCCCCCCC(=O)OCC(O)CO` (centres unmarked) [Tetradecanoic acid, 2,3-dihydroxypropyl ester] was tested, and the AC50 was 61.9 µM.
In the case of `CCCCCOC(=O)COc1cc(N2C(=O)C3=C(CCCC3)C2=O)c(F)cc1Cl` [Flumiclorac-pentyl], the AC50 is reported as 52.5 µM.
Compound `O=C(N/N=C/c1ccccc1O)c1ccncc1` [Salinazid] has an AC50 of 20.5 µM.
Work on `Oc1ccc2ccc3cccc4ccc1c2c34` [1-Hydroxypyrene] yielded an AC50 of 55.7 µM.
Work on `C[C@]12CCC(=O)C=C1CC[C@@H]1[C@@H]2CC[C@@]2(C)[C@H]1CC[C@]2(O)C(=O)CO` [Cortodoxone] yielded an AC50 of 21.8 µM.
Compound `Cc1cccc(C)c1Nc1ncccc1C(=O)O` [Metanixin] has an AC50 of 28.2 µM.
Work on `CCCc1c(OCCCCc2nnn[nH]2)ccc(C(C)=O)c1O` [Tomelukast] yielded an AC50 of 49.2 µM.
`O=Cc1ccc(Cl)c([N+](=O)[O-])c1` [4-Chloro-3-nitrobenzaldehyde] showed an AC50 of 68.3 µM.
`C(COCC1CO1)OCC1CO1` (centres unmarked) [Ethylene glycol diglycidyl ether] showed an AC50 of 38 µM.
`CCN(CC)CCOC(=O)[C@H](Cc1cccc2ccccc12)C[C@H]1CCCO1` [Nafronyl oxalate] was tested, and the AC50 was 10.7 µM.
`CC(C)C(O)(c1ccc(OC(F)(F)F)cc1)c1cncnc1` (centres unmarked) [Flurprimidol] gave an AC50 of 70.7 µM.
For `Cn1c(CCCC(=O)O)nc2cc(N(CCCl)CCCl)ccc21` [Bendamustine], the AC50 was 28 µM.
In the case of `C/C=C(/CC[C@@H](C)[C@H]1CC[C@H]2C3=CC[C@H]4[C@H](C)[C@@H](O)CC[C@]4(C)[C@H]3CC[C@]12C)C(C)C` [Sitosterol alpha1], the AC50 is reported as 40.6 µM.
